# Experimental data: PubChem BioAssay
# Active and inactive are the calls of the source.
# How the values were obtained:
# [1] = compounds binding Alexa647 anti-His antibody – biochemical, small-molecule microarray, 635 nm fluorescence, artefact control for SMM control protein annotation, primary screen (AID 1128); settings: higher = more signal;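 further: score merges feature fluorescence with signal-to-noise for each printed compound spot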
# [2] = test system: Human papillomavirus type 1a E7 protein (residues 1-88); assay: HPV1a E7 small-molecule binders, primary screen, biochemical, small-molecule microarray, residues 1-88, 635 nm (AID 1129); settings: small-molecule microarray binding, fluorescence 635 nm; higher = more signal
# [3] = biological target: Focal adhesion kinase 1 (Homo sapiens) (UniProt Q05397); assay: PTK2 protein binding on printed compound slides – biochemical, small-molecule microarray, 635/667 nm fluorescence, BSA, DTT, primary screen (AID 1130); settings: 635 nm fluorescence, higher = more signal;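 further: composite of spot emission at 667 nm and signal to noise over triplicate slides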
# [4] = test system: Fibrinogen (Alexa647-labelled); assay: Alexa647-fibrinogen binding to printed small molecules – biochemical, small-molecule microarray, 635/667 nm fluorescence, artefact control for SMM control-protein annotation, profiling panel (AID 1131); settings: fibrinogen-A647 binding fluorescence, higher = more signal;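 further: z-score merges 667 nm fluorescence with per-spot signal-to-noise over triplicate slides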
# [5] = biological target: Follistatin (Homo sapiens) (UniProt P19883); assay: FST protein binding to printed compounds – biochemical, small-molecule microarray, 635/667 nm fluorescence, primary screen (AID 1132); settings: 635 nm fluorescence, higher = more signal
# [6] = biological target: Fibroblast growth factor 2 (Homo sapiens) (UniProt P09038); assay: basic fibroblast growth factor binding to printed compounds – biochemical, small-molecule microarray, 635/667 nm fluorescence, primary screen (AID 1133); settings: FGF2, fluorescence 635/667, higher = more signal
# [7] = JC-1 mitochondrial potential readout, lung cancer cells – cell-based, A549, JC-1 fluorescence, basal, 24 h, 100 nL, profiling panel (AID 1138); settings: higher = more signal;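 further: A549 lung adenocarcinoma cells under basal conditions with no added stimulus; test concentration not given here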
# [8] = test system: Lefty1; assay: Lefty1 protein binding to printed compounds – biochemical, small-molecule microarray, 635/667 nm fluorescence, primary screen (AID 1139); settings: fluorescence 635/667, higher = more signal
# [9] = test system: wheat germ agglutinin (Triticum aestivum), Alexa647-labelled; assay: Alexa647-WGA lectin binding to printed small molecules – biochemical, small-molecule microarray, 635/667 nm fluorescence, artefact control for SMM control-protein annotation, profiling panel (AID 1140); settings: WGA-A647 binding, 635 nm fluorescence, higher = more signal;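 further: score merges 667 nm feature emission with signal to noise over triplicate slides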
# [10] = biological target: Luciferin 4-monooxygenase (Photinus pyralis) (UniProt P08659); assay: inhibition of purified Photinus pyralis luciferase – biochemical, luminescence, purified enzyme, 2006 set, primary screen (AID 1141); settings: purified firefly luciferase, SteadyGlo luminescence, 30 min; higher = more signal, called active from +8 up or from −8 down;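 further: cell-free assay with purified firefly luciferase at 100 ng per well in PBS; test concentration not given here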
# Sequence of Luciferin 4-monooxygenase (Photinus pyralis) (P08659 whole entry, looked up): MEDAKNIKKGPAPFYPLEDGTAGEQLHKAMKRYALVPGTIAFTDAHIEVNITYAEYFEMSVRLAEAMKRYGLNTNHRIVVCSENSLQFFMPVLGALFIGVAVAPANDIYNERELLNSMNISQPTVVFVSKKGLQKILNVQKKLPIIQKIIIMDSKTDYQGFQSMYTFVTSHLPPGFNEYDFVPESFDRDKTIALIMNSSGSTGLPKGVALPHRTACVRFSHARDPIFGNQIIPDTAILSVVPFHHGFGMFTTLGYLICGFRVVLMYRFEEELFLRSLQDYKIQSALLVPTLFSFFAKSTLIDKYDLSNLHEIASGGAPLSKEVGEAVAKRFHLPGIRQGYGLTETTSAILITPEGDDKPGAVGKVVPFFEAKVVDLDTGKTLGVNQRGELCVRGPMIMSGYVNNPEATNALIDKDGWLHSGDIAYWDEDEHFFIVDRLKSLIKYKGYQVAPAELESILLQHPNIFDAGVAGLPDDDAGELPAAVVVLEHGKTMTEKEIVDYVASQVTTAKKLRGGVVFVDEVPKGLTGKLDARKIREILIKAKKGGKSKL
# Sequence of Fibroblast growth factor 2 (Homo sapiens) (P09038 whole entry, looked up): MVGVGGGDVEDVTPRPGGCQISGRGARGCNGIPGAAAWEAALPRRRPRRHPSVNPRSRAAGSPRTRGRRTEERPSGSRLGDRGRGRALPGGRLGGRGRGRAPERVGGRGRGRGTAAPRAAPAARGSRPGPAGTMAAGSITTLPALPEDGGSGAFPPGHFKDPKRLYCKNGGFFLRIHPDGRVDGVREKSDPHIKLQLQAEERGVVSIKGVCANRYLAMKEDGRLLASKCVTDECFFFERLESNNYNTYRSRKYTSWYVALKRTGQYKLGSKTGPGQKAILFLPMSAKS
# Sequence of Focal adhesion kinase 1 (Homo sapiens) (Q05397 whole entry, looked up): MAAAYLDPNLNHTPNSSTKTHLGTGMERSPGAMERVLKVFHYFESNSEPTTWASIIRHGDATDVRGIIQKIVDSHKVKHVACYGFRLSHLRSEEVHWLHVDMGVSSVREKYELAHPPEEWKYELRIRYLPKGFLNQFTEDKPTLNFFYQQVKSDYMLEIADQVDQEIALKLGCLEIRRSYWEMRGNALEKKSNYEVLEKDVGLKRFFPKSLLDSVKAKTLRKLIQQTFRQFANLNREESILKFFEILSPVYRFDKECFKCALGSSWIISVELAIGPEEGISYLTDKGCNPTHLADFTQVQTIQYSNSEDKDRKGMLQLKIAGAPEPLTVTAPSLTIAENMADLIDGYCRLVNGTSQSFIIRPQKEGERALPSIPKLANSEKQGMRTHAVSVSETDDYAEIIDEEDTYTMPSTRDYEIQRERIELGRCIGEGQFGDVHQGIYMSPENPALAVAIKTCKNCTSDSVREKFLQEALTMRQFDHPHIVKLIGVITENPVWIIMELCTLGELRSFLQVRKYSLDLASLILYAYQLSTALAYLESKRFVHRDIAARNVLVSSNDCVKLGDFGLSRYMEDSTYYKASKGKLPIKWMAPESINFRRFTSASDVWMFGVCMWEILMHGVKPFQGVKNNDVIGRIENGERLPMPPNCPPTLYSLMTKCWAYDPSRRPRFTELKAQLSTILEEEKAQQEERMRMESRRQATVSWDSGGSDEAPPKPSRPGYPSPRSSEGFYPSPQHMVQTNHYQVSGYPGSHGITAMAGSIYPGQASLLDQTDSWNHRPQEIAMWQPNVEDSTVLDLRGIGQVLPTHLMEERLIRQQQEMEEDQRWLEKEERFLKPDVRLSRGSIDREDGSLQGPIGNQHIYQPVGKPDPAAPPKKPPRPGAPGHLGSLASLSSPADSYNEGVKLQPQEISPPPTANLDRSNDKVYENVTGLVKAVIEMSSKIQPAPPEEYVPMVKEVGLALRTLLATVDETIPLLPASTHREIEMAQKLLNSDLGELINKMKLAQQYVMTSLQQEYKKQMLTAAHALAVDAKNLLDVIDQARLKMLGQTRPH
# Sequence of Follistatin (Homo sapiens) (P19883 whole entry, looked up): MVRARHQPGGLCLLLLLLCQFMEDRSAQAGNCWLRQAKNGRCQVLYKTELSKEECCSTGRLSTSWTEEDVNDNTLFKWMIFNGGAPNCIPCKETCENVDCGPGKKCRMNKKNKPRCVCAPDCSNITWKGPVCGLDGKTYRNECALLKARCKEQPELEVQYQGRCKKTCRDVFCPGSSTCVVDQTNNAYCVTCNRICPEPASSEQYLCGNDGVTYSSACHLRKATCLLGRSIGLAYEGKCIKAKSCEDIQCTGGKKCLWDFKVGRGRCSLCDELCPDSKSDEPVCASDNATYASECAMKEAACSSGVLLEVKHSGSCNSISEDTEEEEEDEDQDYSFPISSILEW
compound,measurement,setting,value
C=C[C@H](OC)[C@@H](OC(=O)Nc1ccc(SC)cc1)c1ccc(O)c(F)c1,composite z-score,[1],0.705
same,composite z-score,[2],0.0378
same,composite z-score,[3],-0.264
same,composite z-score,[4],0.756
same,composite z-score,[5],0.171
same,composite z-score,[6],0.781
same,z-score,[7],-0.97
same,composite z-score,[8],-0.0871
same,composite z-score,[9],0.0251
same,z-score,[10],-3.45 (inactive)
O=C1C2C=CC(C(O)c3ccccc3)N(n3cnnc3)C2C(=O)N1Cc1ccccc1 (stereo not given),composite z-score,[1],0.0968
same,composite z-score,[2],0.561
same,composite z-score,[3],0.321
same,composite z-score,[4],0.249
same,composite z-score,[5],0.438
same,composite z-score,[6],-0.0128
same,z-score,[7],0.348
same,composite z-score,[8],-0.497
same,composite z-score,[9],-0.164
same,z-score,[10],-1.55 (inactive)
CC(C)(C)OC(=O)CC[C@@]1(C(=O)NCc2ccccc2)N=C(c2ccc(OCCCO)cc2)O[C@@H]1c1ccccc1,composite z-score,[1],2.76
same,composite z-score,[2],1.25
same,composite z-score,[3],1.18
same,composite z-score,[4],0.966
same,composite z-score,[5],1.16
same,composite z-score,[6],0.244
same,z-score,[7],0.614
same,composite z-score,[8],0.353
same,composite z-score,[9],1.53
same,z-score,[10],-1.54 (inactive)
COCCOC(=O)N1C(=O)[C@@]2(c3cc(C#CCNC(N)=O)ccc31)[C@H](C(=O)N1CCCCCCC1)[C@H]1C(=O)O[C@H](c3ccccc3)[C@H](c3ccccc3)N1[C@@H]2c1ccccc1OCCO,composite z-score,[1],0.455
same,composite z-score,[2],1.14
same,composite z-score,[3],0.784
same,composite z-score,[4],0.47
same,composite z-score,[5],1.33
same,composite z-score,[6],0.385
same,z-score,[7],-0.751
same,composite z-score,[8],1.21
same,composite z-score,[9],0.835
same,z-score,[10],-0.201 (inactive)
CC[C@H]1C2=C3C(CC[C@H]4C(OC)OC[C@](C)([C@@H]34)N(C(=O)OC(C)(C)C)C2)C(CO)C1CO (stereo not given in full),composite z-score,[1],2.26
same,composite z-score,[2],1.18
same,composite z-score,[3],1.47
same,composite z-score,[4],0.43
same,composite z-score,[5],0.579
same,composite z-score,[6],-0.468
same,z-score,[7],1.16
same,composite z-score,[8],-0.181
same,composite z-score,[9],1.06
same,z-score,[10],0.16 (inactive)
O=C(CS)NCCCCCNC(=O)[C@H]1C[C@H]2C(=O)N3CCC[C@H]3C(=O)N2[C@H]1c1ccc(O)cc1,composite z-score,[1],0.215
same,composite z-score,[2],-1.25
same,composite z-score,[3],-0.384
same,composite z-score,[4],-0.743
same,composite z-score,[5],0.927
same,composite z-score,[6],0.917
same,z-score,[7],1.54
same,composite z-score,[8],-0.0421
same,composite z-score,[9],-1.68
same,z-score,[10],-1.75 (inactive)
O=C1c2ccccc2[C@](Cc2ccccc2I)(C(=O)NCc2ccccc2)[C@H](c2ccc(CO)cc2)N1Cc1ccccc1C(F)(F)F,composite z-score,[1],-0.77
same,composite z-score,[2],-0.455
same,composite z-score,[3],-0.328
same,composite z-score,[4],-0.373
same,composite z-score,[5],-1.2
same,composite z-score,[6],-1.36
same,z-score,[7],1.11
same,composite z-score,[8],-1.22
same,composite z-score,[9],-1.12
same,z-score,[10],-1.09 (inactive)
CN(C)c1ccc(C(O)C2C=CC3C(=O)NC(=O)C3N2Nc2ccc(Cl)cc2Cl)cc1 (stereo not given),composite z-score,[1],-0.129
same,composite z-score,[2],1.14
same,composite z-score,[3],0.155
same,composite z-score,[4],0.762
same,composite z-score,[5],1.16
same,composite z-score,[6],-0.785
same,z-score,[7],0.587
same,composite z-score,[8],-0.345
same,composite z-score,[9],0.5
same,z-score,[10],-0.316 (inactive)
CCCN1C(=O)[C@@]2(CCS(=O)(=O)c3ccccc3)N=C(c3ccc(OCCCO)cc3)O[C@H]2c2ccccc21,composite z-score,[1],2.79
same,composite z-score,[2],1.23
same,composite z-score,[3],0.494
same,composite z-score,[4],0.762
same,composite z-score,[5],1.4
same,composite z-score,[6],0.961
same,z-score,[7],0.782
same,composite z-score,[8],0.78
same,composite z-score,[9],0.46
same,z-score,[10],-0.869 (inactive)
Cc1ccc(S[C@]2(C(=O)NCCN3CCOCC3)CC(=O)N(C3Cc4ccccc4C3)[C@@H]2c2ccc(CO)cc2I)cc1,composite z-score,[1],0.0031
same,composite z-score,[2],-0.521
same,composite z-score,[3],0.355
same,composite z-score,[4],0.0025
same,composite z-score,[5],-1.23
same,composite z-score,[6],-1.41
same,z-score,[7],1.3
same,composite z-score,[8],-1.21
same,composite z-score,[9],1.01
same,z-score,[10],-0.83 (inactive)
C=CC[C@]1(C(=O)N2CCCCC2)N=C(c2ccc(OCCCO)cc2)O[C@H]1c1ccccc1N=[N+]=[N-],composite z-score,[1],2.94
same,composite z-score,[2],1.26
same,composite z-score,[3],0.426
same,composite z-score,[4],1.01
same,composite z-score,[5],1.4
same,composite z-score,[6],1.55
same,z-score,[7],-0.591
same,composite z-score,[8],1.48
same,composite z-score,[9],1.37
same,z-score,[10],-10 (active)
N#Cc1ccc(NN2C(C(O)c3ccc(I)cc3)C=CC3C(=O)N(c4ccccc4)C(=O)C32)cc1 (stereo not given),composite z-score,[1],1.33
same,composite z-score,[2],1.25
same,composite z-score,[3],0.945
same,composite z-score,[4],0.945
same,composite z-score,[5],0.402
same,composite z-score,[6],-0.194
same,z-score,[7],1.96
same,composite z-score,[8],-0.491
same,composite z-score,[9],1.3
same,z-score,[10],0.628 (inactive)
C=CCNC(=O)[C@@H]1[C@H]2C(=O)O[C@H](c3ccccc3)[C@H](c3ccccc3)N2[C@H](c2ccc(OCCO)cc2)[C@@]12C(=O)N(C(=O)OCCOC)c1ccc(C#CC3(O)CCCCCC3)cc12,composite z-score,[1],0.166
same,composite z-score,[2],1.2
same,composite z-score,[3],0.262
same,composite z-score,[4],0.827
same,composite z-score,[5],1.18
same,composite z-score,[6],0.833
same,z-score,[7],-1
same,composite z-score,[8],0.326
same,composite z-score,[9],1.15
same,z-score,[10],-2.35 (inactive)
[N-]=[N+]=NCc1ccccc1C[C@]1(C(=O)N2CCCCC2)N=C(c2ccc(OCCCO)cc2)O[C@H]1c1ccccc1CN=[N+]=[N-],composite z-score,[1],0.538
same,composite z-score,[2],1.21
same,composite z-score,[3],0.652
same,composite z-score,[4],0.947
same,composite z-score,[5],1.04
same,composite z-score,[6],-0.369
same,z-score,[7],-0.0989
same,composite z-score,[8],0.453
same,composite z-score,[9],0.59
same,z-score,[10],-1.02 (inactive)
COc1cc2c(cc1OC)CN(C(=O)[C@H]1[C@@H]3C(=O)O[C@@H](c4ccccc4)[C@@H](c4ccccc4)N3[C@@H](c3ccc(O)cc3)[C@]13C(=O)Nc1ccc(C#CC4(O)CCCCCC4)cc13)CC2,composite z-score,[1],1.5
same,composite z-score,[2],1.23
same,composite z-score,[3],1.02
same,composite z-score,[4],0.86
same,composite z-score,[5],1.28
same,composite z-score,[6],1.71
same,z-score,[7],-1.23
same,composite z-score,[8],0.59
same,composite z-score,[9],1.31
same,z-score,[10],-0.409 (inactive)
COCCOC(=O)N1C(=O)[C@@]2(c3cc(C#CC4=CCCCC4)ccc31)[C@H](C(=O)NC[C@H](O)c1ccccc1)[C@H]1C(=O)O[C@H](c3ccccc3)[C@H](c3ccccc3)N1[C@@H]2c1ccc(OCCO)cc1,composite z-score,[1],0.577
same,composite z-score,[2],1.2
same,composite z-score,[3],0.221
same,composite z-score,[4],0.955
same,composite z-score,[5],1.35
same,composite z-score,[6],1.22
same,z-score,[7],-1.73
same,composite z-score,[8],1.08
same,composite z-score,[9],0.971
same,z-score,[10],-0.526 (inactive)
